Screening data: PubChem BioAssay, Sanford-Burnham Center for Chemical Genomics
A selection: hits, their analogues and other compounds. The true share with any hit is near 2.6%.
eIF4H inh = inhibitors of RNA binding by human eIF4H; Q15056; inhibition, % at 35 µM; 290,000 tested, 0.94% active; eIF4H fluorescence polarization binding assay; AID 2012;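 note: calls also rest on retests at 20 µM and on dose response follow-up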
APOBEC3G inh = APOBEC3G (human) deaminase inhibition. 330,000 tested, 0.28% active. inhibition, % at 20 µM. recombinant A3G, ssDNA deamination FAM/TAMRA fluorescence;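 active = inhibition of at least 40% at 20 µM, with no more than 30% in the related APOBEC3A deaminase screen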;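 note: plate controls were DMSO wells with A3G for no effect and wells lacking A3G enzyme for full effect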
PHOSPHO1 inh = inhibitors of human PHOSPHO1 phosphatase | Q8TCT1 | recombinant PHOSPHO1, absorbance phosphatase assay | inhibition, % at 13.3 µM | 290,000 tested, 1.1% active; in the data active = inhibition above about 60%
Target sequence (Q8TCT1 whole entry, looked up): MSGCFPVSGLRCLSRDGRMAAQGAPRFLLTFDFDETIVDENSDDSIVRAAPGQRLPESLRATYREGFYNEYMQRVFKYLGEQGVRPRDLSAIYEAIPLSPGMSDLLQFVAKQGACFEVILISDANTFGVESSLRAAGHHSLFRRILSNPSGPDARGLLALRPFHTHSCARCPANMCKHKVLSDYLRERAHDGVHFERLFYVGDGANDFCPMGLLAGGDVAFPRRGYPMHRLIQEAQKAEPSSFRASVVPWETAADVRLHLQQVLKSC
PABP FP inh = blocks human PABP binding to poly(A) RNA; calls only at 35 µM; P11940; 290,000 tested, 1% active; fluorescence polarization; AID 2014;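 note: calls also rest on retests at 20 µM and on dose response follow-up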
MLLE-PAM2 inh = blocks PAM2 peptide binding to the PABP1 MLLE domain; GST-MLLE / FITC-PAM2 fluorescence polarization; inhibition, % at 20 µM; 360,000 tested, 0.36% active; AID 588489; in the data active = inhibition above about 35%, passing the limit was not always enough;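 note: plate controls were DMSO wells with GST-MLLE for no effect and wells lacking GST-MLLE protein for full effect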
A3A deaminase = human APOBEC3A DNA deaminase inhibition; P31941; recombinant A3A, FAM/TAMRA ssDNA deamination fluorescence; inhibition, % at 20 µM; 330,000 tested, 0.41% active; AID 493011;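 active = at least 40% inhibition at 20 µM here, with at most 30% in a related deaminase screen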;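 note: plate controls were A3A with DMSO for no effect and wells lacking A3A enzyme for full effect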
Target sequence (P31941 whole entry, looked up): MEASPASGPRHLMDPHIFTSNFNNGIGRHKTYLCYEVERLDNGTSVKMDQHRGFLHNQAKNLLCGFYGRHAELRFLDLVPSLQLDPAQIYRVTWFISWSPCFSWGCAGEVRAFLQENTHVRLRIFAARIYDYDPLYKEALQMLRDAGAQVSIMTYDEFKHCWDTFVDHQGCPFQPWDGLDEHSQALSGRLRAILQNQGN
Numbers without * were called inactive; i = inactive; u = inconclusive; x = not tested or not shown; + = active, no number. Unless noted, the rule behind the calls is not given here.

SMILES | eIF4H inh | APOBEC3G inh | PHOSPHO1 inh | PABP FP inh | MLLE-PAM2 inh | A3A deaminase
O=C(O)C1=C[C@H](c2ccc(C(F)(F)F)cc2)C[C@H](OCCCCO)O1 | x | -1.5 | x | x | 3.3 | -1.1
CC(C)c1nc(=S)n(-c2ccccc2)[nH]1 | -8.2 | 31.0 | -23.1 | i | -8.4 | -6.5
CC(NC(=O)NC(=O)c1cccc([N+](=O)[O-])c1)C1CC1 (stereo unspecified) | -11.7 | -1.1 | 75.4* | i | 6.5 | 3.4
Cc1cc(NC(=O)CCC(=O)N(c2ccc(F)cc2)C(C(=O)NC2CCCC2)c2cccnc2)no1 (stereo unspecified) | 3.9 | -13.0 | 32.5 | i | -5.5 | -5.1
CC1CCCC(C(=O)O)N1C(=O)CCS (stereo unspecified) | -8.5 | -1.2 | 62.2* | i | 30.5 | 1.3
CCOC(=O)c1ccc2c(c1)nc(SCC(=O)N1CCCCC1)n2CC | -3.1 | -4.1 | 49.2 | i | -96.3 | -2.7
CC1(OC(=O)c2ccc(Cl)nc2)C(=O)C=C2C=C3CCCN3C=C2C1=O (stereo unspecified) | 100.6* | 44.1 | -30.7 | + | -2.9 | 47.4
COc1nccc(C(F)(F)F)c1C(=O)Nc1ccc(Cl)cc1 | -4.5 | -3.9 | 21.4 | i | -7.2 | 0.1
CC1=NN(c2ccc(Br)cc2)C(=O)/C1=C/c1ccc(-c2ccccc2C(=O)O)o1 | 7.8 | -5.3 | -2.4 | i | 13.1 | -1.5
O=[N+]([O-])c1ccc(N=Cc2sc3ccccc3c2O)cc1 | 40.6 | 1.3 | 7.1 | i | -56.3 | -1.1
CCSc1ccc2nnc(-c3cccc(F)c3)n2n1 | 1.8 | 3.6 | 93.8* | i | -12.4 | 23.1
O=C(Nc1cccc(Cl)c1)Nc1sccc1-c1nc2ccccc2s1 | 78.6 | -1.2 | -21.5 | + | -100.2 | 5.6
O=[N+]([O-])c1ccc(N2CCN(c3ccc(F)cc3)CC2)nc1 | 2.4 | -10.5 | 19.5 | i | 5.4 | -3.9
COc1ccc(Nc2cc(C(=O)NCCCN3CCN(C)CC3)c3ccccc3n2)c(OC)c1 | -9.4 | 1.2 | 67.3* | i | 7.9 | -0.2
C/C=C/C=C\C(=O)Nc1cccc(C2=NOC3(C2)C[C@H](C(N)=O)N(C(=O)CC#N)C3)c1 (stereo partly specified) | 17.1 | 12.3 | 26.5 | i | -2.5 | 0.6
COc1ccc(N(CC(=O)N2CCCCCC2)S(C)(=O)=O)cc1Cl | 6.8 | -3.5 | 30.2 | i | 1.3 | -2.4
COc1ccc(S(=O)(=O)N2CCCCCC2)cc1NC(=O)CCCOc1ccccc1 | x | -6.2 | x | x | -4.0 | -0.2
C/C(=N\NC(=S)NCCc1ccccc1)c1ccc(O)cc1O | 1.0 | -2.1 | 17.4 | i | 40.1* | 0.2
O=C(CSc1ccccc1F)NCC(c1ccco1)N1CCCCC1 (stereo unspecified) | x | x | x | x | -4.9 | x
CCCCN1C2=C(C(=O)CCC2)C(c2ccc(Cl)c(Cl)c2)C2=C1c1ccccc1C2=O (stereo unspecified) | 90.1* | 4.0 | -55.5 | + | 37.9 | 4.7
COc1ccc(OCc2nnc(SCC(=O)Nc3ccc(C)cc3)o2)cc1 | 4.6 | -8.6 | 26.6 | i | 4.6 | -3.3
COc1ccccc1-n1c(SCC(N)=O)nc2sc3c(c2c1=O)CCC3 | -9.3 | 0.1 | 1.8 | i | 21.0 | 7.9
Cc1ccc(C(=O)NC(=S)Nc2ccc(N3CCN(C(=O)c4ccco4)CC3)cc2)cc1 | -5.7 | 1.1 | 24.0 | i | 40.4* | -4.8
COc1ccc(/C=C/C(=O)NC(=S)NNC(=O)c2cccs2)cc1 | 5.9* | -3.1 | -44.5 | i | -28.9 | -7.2
CCc1cccc(NC(=O)C2CCCN(c3ncnc4c3nc3n4CCCCC3)C2)c1 (stereo unspecified) | -5.5 | -6.7 | 62.9* | i | -2.6 | -3.6
SMILES | eIF4H inh | APOBEC3G inh | PHOSPHO1 inh | PABP FP inh | MLLE-PAM2 inh | A3A deaminase
Cc1c(NC(=O)Nc2cccc(F)c2)c(=O)n(-c2ccccc2)n1C | -4.0 | -4.7 | 61.0* | i | 1.1 | -2.5
CCCCOc1ccc(-c2nnn(CC(=O)NCc3ccco3)n2)cc1 | 5.1 | 6.1 | 13.5 | i | -1.8 | -1.2
COc1ccc(C2C(C(=O)c3ccco3)=C(O)C(=O)N2CCCn2ccnc2)c(OC)c1 (stereo unspecified) | -8.0 | 9.7 | 34.6 | i | 2.4 | -6.8
Cc1cc(C)nc(N/N=C/c2cc3c(cc2[N+](=O)[O-])OCO3)n1 | 54.8* | 0.2 | 4.4 | + | 8.2 | 2.6
COc1ccc2oc(-c3ccncc3)cc(=O)c2c1 | x | x | x | x | 40.1* | x
O=C(CSc1nc2cc(Cl)ccc2s1)c1cc2ccccc2o1 | 45.1* | -6.1 | 101.6* | + | -16.7 | -1.2
